Here are results for 54 molecules from PubChem BioAssay (NCATS).

Results filed as inconclusive are left out. The source made the active and inactive calls. Calls come from the whole dose curve; as a rule, active = well fitted inhibition curve with a large enough effect; inconclusive = small, poorly fitted or top-dose-only effect; inactive = flat fitted curve, though single readings scatter.

Test [1] relates to CRL-7250. As to the kind of experiment: Cytotoxic Profiling of Annotated Libraries Using Quantitative High-Throughput Screening (AID 1296008). Note: nearly all actives have a fitted effect of over 60% in size. Particulars: Five cell lines viability, CellTiter-Glo ATP luminescence, 48-72 h; max response: stronger effect = lower value. An outline of the steps: (§1)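 Compounds were pin-transferred onto cells and incubated 48 or 72 hr at 37 degree Celsius, 95% humidity. CellTiter-Glo was added, plates sat 10 min at room temperature, then ATP-coupled luminescence was imaged as the viability read-out.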
(In ATP-based viability assays light output follows the ATP content of the culture.)

Test [2] has as its system HEK293. Described as above. Particulars: Five cell lines viability, CellTiter-Glo ATP luminescence, 48-72 h; max response: stronger effect = lower value. An outline of the steps: as §1
% is set by controls: 0 for no effect and ±100 for the full control effect; potency is the fitted concentration of half-maximal effect.

On to `COc1nc2sc(C(=O)NC3CC3)c(N)c2c(C)c1Cl`, for which the max response in test [1] was -8.27% (inactive); in test [2], -8.8% (inactive).
Regarding `CC(=O)O[C@@H]1C[C@H](O)[C@@]23CO[C@H](O)[C@]1(C)C2C[C@@H](O)[C@]1(C)C3C(=O)[C@H](OC(C)=O)[C@@]2(C)[C@H](c3ccoc3)C[C@H]3O[C@]321` (stereo partly drawn), the figures for the Potency in test [1] and in test [2] were 485 nM (active) and 343 nM (active), respectively.
On to `CC1=C(CCC(C)CC(=O)O)[C@@]2(C)CCCC(C)(C)C2CC1=O` (stereo partly drawn), for which the max response in test [1] was 3.13% (inactive); in test [2], 0.185% (inactive).
Take `O=[N+]([O-])c1cn2c(n1)OCC(OCc1ccc(OC(F)(F)F)cc1)C2` (stereo not drawn): the max response was -10.3% (inactive) in test [1] and -14.5% (inactive) in test [2].
For `OCC(CO[C@@H]1O[C@H](CO)[C@@H](O)[C@H](O)[C@H]1O)c1ccc2c(c1)OCO2` (stereo partly drawn), the results for the max response in test [1] and in test [2] were 0.071% (inactive) and -1.28% (inactive), respectively.
For `COc1ccc(CCC(=O)c2c(O)cc(O)cc2O[C@@H]2O[C@H](CO)[C@@H](O)[C@H](O)[C@H]2O)cc1` the same measures were -5.63% (inactive) and -3.22% (inactive).
With `Cn1c2ccc(F)cc2c2c(C(=O)N3CCCC3)cn(-c3ccccc3)c(=O)c21`, the result in test [1] was inactive. For the same molecule, the max response in test [2] is -22.1% (inactive).
`CCNC(=O)Nc1ccc(-c2nc3c(c(N4CCOC[C@@H]4C)n2)CCN(c2ncccn2)C3)cc1`: the Potency in test [1] is 259 nM (active); in test [2], 184 nM (active).
For `COc1cc(OC)c(/C=C/S(=O)(=O)Cc2ccc(OC)c(NCC(=O)O)c2)c(OC)c1` the same measures were 231 nM (active) and 58 nM (active).
For `CC1CCC23COC(=O)C2=CC(O)CC3C1(C)CCC1=CC(O)OC1=O` (stereo not drawn), the max response is -0.17% (inactive) in test [1] and 1.91% (inactive) in test [2].
Regarding `C=C(C)C1CCC2(C(=O)O)CCC3(C(=O)O)C(CCC4C5(C)CCC(O)C(C)(C(=O)O)C5CCC43C)C12` (stereo not drawn), the call in test [1] was inactive. The max response in test [2] was 3.45% (inactive).
For the molecule `CC1=CC(=O)C2(OC3OC(C)C(O)C(OC(=O)/C=C/c4ccccc4)C3O)C=COC(OC3OC(CO)C(O)C(O)C3O)C12` (stereo not drawn), the max response was -3.56% (inactive) in test [1] and -0.0394% (inactive) in test [2].
Turning to `CO[C@@H](C)Cn1c(=O)n(C)c2cnc3ccc(-c4cncc(C(C)(C)O)c4)cc3c21`, the Potency in test [1] is 82 nM (active); in test [2] it was 231 nM (active).
Turning to `Cc1c(F)cc(C(=O)NC2CC2)cc1-c1c(F)cn2c(C(C)(C)C)nnc2c1F`, the max response in test [1] was -14.4% (inactive); in test [2], -22.1% (inactive).
The corresponding values for `O=C1OCC(c2ccccc2)=C1Cc1ccccc1` are -11.2% (inactive) and 0.652% (inactive).
Take `C[C@@H]1O[C@@H](O[C@H]2[C@H](OC(=O)[C@]34CCC(C)(C)C[C@H]3C3=CCC5[C@@]6(C)CC[C@H](O[C@@H]7O[C@H](C(=O)O)[C@@H](O)[C@H](O)[C@H]7O[C@@H]7O[C@H](CO)[C@H](O)[C@H](O)[C@H]7O)[C@@](C)(C=O)C6CC[C@@]5(C)[C@]3(C)C[C@H]4O)O[C@H](C)[C@H](O[C@@H]3O[C@H](C)[C@H](O)[C@H](O)[C@H]3O)[C@@H]2O)[C@H](O)[C@H](O)[C@H]1O[C@@H]1OC[C@@H](O)[C@H](O[C@@H]2O[C@H](CO)[C@@H](O)[C@H](O)[C@H]2O)[C@H]1O` (stereo partly drawn): the max response is -5.26% (inactive) in test [1] and -75.9% (inactive) in test [2].
Turning to `CCOC(=O)Nc1cc(-c2ccc(C)c(NS(C)(=O)=O)c2)nn2c(C)nnc12`, the Potency in test [1] was 7310 nM (active); in test [2], 4110 nM (active).
In the case of `C=C(C)[C@@H]1CC[C@]2(C)CC[C@]3(C)[C@H](CC[C@@H]4[C@@]5(C)CC[C@@H](O)C(C)(C)[C@@H]5CC[C@]43C)[C@@H]12`, the values for the max response in test [1] and in test [2] were -1.57% (inactive) and -21% (inactive), respectively.
For `CC1COC2(OC3CC4C5CC(O[C@@H]6O[C@H](C)[C@@H](O[C@@H]7O[C@@H](C)[C@H](O)[C@@H](O)[C@H]7O)[C@H](O)[C@H]6O)C6CC(O)CCC6(C)C5CCC4(C)C3C2C)C(O)C1` (stereo partly drawn) the same measures were -20% (inactive) and 3.68% (inactive).
The corresponding values for `COC1CC(OC2CCC3(C)C(=CCC4C3C(OC(C)=O)C(OC(=O)/C=C/c3ccccc3)C3(C)C(C(C)O)CCC43O)C2)OC(C)C1OC1CC(OC)C(OC2OC(C)C(OC3OC(CO)C(O)C(O)C3O)C(OC)C2O)C(C)O1` (stereo not drawn) are 2.68% (inactive) and -2.45% (inactive).
With `Cc1ccc(NC(=O)C(=O)NC2CC(C)(C)NC(C)(C)C2)cc1`, the result in test [1] was inactive. Moreover, the max response in test [2] was 1.35% (inactive).
Consider `CC1(C)CC2C(C1)C(C)(O)C13CC1(COC3=O)C2O` (stereo not drawn), for which the results for the max response in test [1] and in test [2] were -28% (inactive) and -10.5% (inactive), respectively.
As for `CC1CC[C@]2(C(=O)O)CC[C@]3(C(=O)O)C(=CCC4[C@@]5(C)CC[C@H](O[C@@H]6O[C@H](CO)[C@@H](O)[C@H](O)[C@H]6O)C(C)(C)C5CC[C@]43C)C2C1C` (stereo partly drawn), the results for the max response in test [1] and in test [2] were -9.19% (inactive) and -4.94% (inactive), respectively.
The corresponding values for `C[C@@H]1C[C@@H](O)[C@@]23CO[C@@H](O)[C@@H]2CCC[C@@H]3[C@@]12C[C@@H](c1ccoc1)OC2=O` are 0.0668% (inactive) and -9.22% (inactive).
Turning to `Cc1ccc(NC(=O)c2ccc(CN3CC[C@H](N(C)C)C3)c(C(F)(F)F)c2)cc1Nc1nccc(-c2cncnc2)n1`, in test [1], the max response was -22.1% (inactive). Further, the Potency in test [2] is 5630 nM (active).
With `Cc1cc(C)cc(C(=O)NOCCCCCC(=O)NO)c1`, the Potency was 8200 nM (active) in test [1] and 1640 nM (active) in test [2].
For the molecule `Cn1c(=O)cc(N2CCCC(N)C2)n(Cc2cc(F)ccc2C#N)c1=O` (stereo not drawn), the max response was 3.15% (inactive) in test [1] and -7.1% (inactive) in test [2].
As to `CN(C)C1CCN(C(=O)c2ccc(NC(=O)Nc3ccc(-c4nc(N5CCOCC5)nc(N5CCOCC5)n4)cc3)cc2)CC1`, the Potency was 16.4 nM (active) in test [1] and 51.7 nM (active) in test [2].
Regarding `OC/C=C/C=C/[C@H]1Cc2cc(O)cc(O)c2O1`, the result in test [1] was inactive. Moreover, the max response in test [2] was -7.6% (inactive).
Take `Cc1cc(C(=O)N2Cc3cnn(C)c3Nc3ccccc32)ccc1CNC(=O)N1CCC[C@H]1C(=S)N1CCCN(C)CC1`: the results for the max response in test [1] and in test [2] were 2.05% (inactive) and -0.106% (inactive), respectively.
The corresponding values for `C/C=C1\[C@H](O[C@@H]2O[C@H](CO)[C@@H](O)[C@H](O)[C@H]2O)OC=C2C(=O)OCCc3ccc(O)c(c3)Oc3ccc(cc3)CCOC(=O)C[C@H]21` are -21.9% (inactive) and -25.1% (inactive).
Regarding `O=C(O)c1ccc(CN2CCC(CN[C@@H]3C[C@H]3c3ccccc3)CC2)cc1`, the max response in test [1] was -10.5% (inactive); in test [2], -15.7% (inactive).
For the molecule `COc1cc2c(cc1OC)N1C(=O)C[C@]34C=CCN5CC[C@@H]2[C@@H](CC3)[C@]514`, in test [1], the result was inactive. In test [2], the max response was -26.4% (inactive).
Take `CC[C@]12C=CCN3CC[C@@]4(c5cc([C@@]6(C(=O)OC)C[C@H]7C[C@@H](C(C)(F)F)CN(Cc8c6[nH]c6ccccc86)C7)c(OC)cc5N(C)[C@H]4[C@@](O)(C(=O)OC)[C@@H]1OC(C)=O)[C@@H]32`: the results for the Potency in test [1] and in test [2] were 485 nM (active) and 172 nM (active), respectively.
In the case of `CCOc1cc(N2CCC(O)CC2)ccc1Nc1ncc2c(n1)N(C1CCCC1)CCC(=O)N2C`, the Potency is 6510 nM (active) in test [1] and 5800 nM (active) in test [2].
Take `CC1(C)CCC2(C(=O)OC3OC(CO)C(O)C(O)C3O)CCC3(C)C(=CCC4C5(C)CCC(O)C(C)(C(=O)O)C5CCC43C)C2C1O` (stereo not drawn): the max response is 3.57% (inactive) in test [1] and 4.09% (inactive) in test [2].
Consider `CC(C)=CCCC1(C)C=Cc2c(c(C)cc3c2[nH]c2ccccc23)O1` (stereo not drawn), for which the max response was -19.1% (inactive) in test [1] and -24.1% (inactive) in test [2].
As to `COc1ccc(/C=C\C(=O)O)c(O[C@@H]2O[C@H](CO)[C@@H](O)[C@H](O)[C@H]2O)c1`, in test [1], the call was inactive. The max response in test [2] was -0.642% (inactive).
With `N#C[C@@H]1C[C@H](F)CN1C(=O)CNC1[C@H]2CN(C(=O)c3ccc(F)cc3)C[C@@H]12` (stereo partly drawn), the results for the max response in test [1] and in test [2] were -1.2% (inactive) and 2.87% (inactive), respectively.
For `CC1C(=O)CC2C3CCC(C(=O)O)C12CC3(C)CO` (stereo not drawn) the same measures were -22.2% (inactive) and 0.671% (inactive).
As for `CC(=O)c1cc2c(cc1O)OC(C)(C)C=C2`, the result in test [1] was inactive. Besides, the max response in test [2] was 0.43% (inactive).
Consider `C=C(CO[C@@H]1O[C@H](CO[C@@H]2OC[C@](O)(CO)[C@H]2O)[C@@H](O)[C@H](O)[C@H]1O)C1Cc2cc(C(C)=O)ccc2O1` (stereo partly drawn), for which the max response is -1.55% (inactive) in test [1] and -4.65% (inactive) in test [2].
In the case of `C=C1CCC2C(C)(C)C(O)CCC2(C)C1CCC(C)CCO` (stereo not drawn), the max response in test [1] is -1.18% (inactive). For the same molecule, in test [2], the Potency was 11400 nM (active).
For `COc1ccc(C2(O)c3ccccc3NC(=O)C2O)cc1` (stereo not drawn), the max response in test [1] was 0.154% (inactive); in test [2], -5.12% (inactive).
For `C[C@@H]1C(=O)O[C@H]2[C@H](O)C34[C@H]5C[C@@H](C(C)(C)C)C36[C@@H](OC(=O)[C@@H]6O)O[C@@]4(C(=O)O5)[C@@]12O` (stereo partly drawn) the same measures were 3.72% (inactive) and -1.33% (inactive).
As to `COc1cccc(C(=O)N2CCN(C(=O)COc3cccc(C)c3)CC2)c1OC`, in test [1], the molecule was called inactive. For the same molecule, the max response in test [2] is -16.5% (inactive).
`C[C@H]1Oc2cc(cnc2N)-c2c(nn(C)c2C#N)CN(C)C(=O)c2ccc(F)cc21`: in test [1], the Potency is 36.6 nM (active). The max response in test [2] is -113% (inactive).
As to `COc1cc(N2CCC(N3CCN(C)CC3)CC2)ccc1Nc1ncc(Cl)c(-c2c[nH]c3ccccc23)n1`, the Potency in test [1] was 10300 nM (active); in test [2] it was 2910 nM (active).
On to `Cc1cc(C(=O)Nc2cccc(C(=O)Nc3cccc(C(F)(F)F)c3)c2)on1`, for which the max response was 4.99% (inactive) in test [1] and 2.99% (inactive) in test [2].
For `O=S(=O)(c1ccccc1)c1cnc2c(N3CCNCC3)cccc2c1` the same measures were 1.33% (inactive) and -8.82% (inactive).
Consider `Cc1onc(C(=O)N2CCN(C(c3ccc(Cl)cc3)c3ccc(Cl)cc3)CC2)c1[N+](=O)[O-]`, for which the Potency was 580 nM (active) in test [1] and 820 nM (active) in test [2].
Regarding `C=CC1C(OC2OC(CO)C(O)C(O)C2O)OC=C(C(=O)OC)C1CC1CC(=O)CC(CCc2ccc(O)cc2)O1` (stereo not drawn), the figures for the max response in test [1] and in test [2] were 3.27% (inactive) and -3.27% (inactive), respectively.
As to `COc1cc(-c2ncn(/C=C\C(=O)OC(C)C)n2)cc(C(F)(F)F)c1`, the Potency in test [1] was 4110 nM (active); in test [2] it was 259 nM (active).
`CC1OC(OC2CCC3(C)C(CCC4(C)C3CC=C3C5CC(C)(C)CCC5(C(=O)OC5OC(CO)C(O)C(O)C5O)CCC34C(=O)O)C2(C)C)C(O)C(O)C1O` (stereo not drawn): in test [1], the call was inactive. Also, the max response in test [2] was -0.856% (inactive).
